Data taken from PubChem BioAssay AID2540 (Sanford-Burnham Center for Chemical Genomics, 2010).
Hit rate of the full screen: of about 330,000 compounds, about 4,100 (1.2%) were called active. The sample holds actives, similar compounds and a random draw of the others, so the mix is not that of the screen. Values without a mark were called inactive. Cut-off read from the data, not from the text of the source: active = inhibition above about 50%; inactive = the rest.

Target: Sentrin-specific protease 8 (Homo sapiens) (UniProt Q96LD8)
Experiment: blockers of human SENP8 peptidase activity – biochemical, luminescence, primary screen (AID 2540)
Details: purified SENP8, Z-RLRGG-aminoluciferin cleavage, at 10 µM, stronger effect = higher value

Chain of Sentrin-specific protease 8 (Homo sapiens) (Q96LD8 whole entry, looked up): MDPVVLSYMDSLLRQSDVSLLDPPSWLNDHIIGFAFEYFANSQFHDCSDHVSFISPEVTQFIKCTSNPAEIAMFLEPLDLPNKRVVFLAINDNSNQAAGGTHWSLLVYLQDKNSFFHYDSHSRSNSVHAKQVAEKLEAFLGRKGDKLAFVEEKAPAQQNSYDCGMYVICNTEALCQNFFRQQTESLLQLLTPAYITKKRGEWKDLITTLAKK

Row | Structure (SMILES) | inhibition
1 | N#Cc1ccc(S(=O)(=O)NCC(=O)OCC(=O)NCCc2ccccc2)cc1 | 2.9%
2 | O=C(O)c1c(NC(=O)N2CCCC2)sc2c1CCCC2 | -9.81%
3 | CCc1cc(C(=O)Nc2nnc(C3CC3)s2)sc1C | 2.73%
4 | COc1ccc(Br)cc1C(=O)NC(=S)Nc1cc(-c2nc3ccccc3[nH]2)ccc1C | 3.06%
5 | Cc1ccccc1Nc1nc(-c2cccnc2)cs1 | 44%
6 | COc1ccc(N(CC(=O)NC2CCCC2)C(=O)CS(=O)CC(=O)Nc2ccc3c(c2)OCO3)cc1 (stereo not drawn) | -16.6%
7 | Cc1ccc(Nc2cc(C)nc3c(C)ccc([N+](=O)[O-])c23)cc1 | -13.4%
8 | O=S(=O)(c1cccs1)N1CCc2ccccc2C1 | -2.48%
9 | CC(C)(C)c1cc(NC(=O)NN2CCOCC2)nn1-c1c(Cl)cc(Cl)cc1Cl | 1.46%
10 | CC1CN(C(=S)SCC(=O)c2ccccc2)CC(C)O1 (stereo not drawn) | 1.35%
11 | Cc1cccc(NS(=O)(=O)c2ccc(C)c(C(N)=O)c2)c1 | 0.196%
12 | O=C(Nc1cc(Cl)ccc1N1CCOCC1)c1ccc(N2CCCC2=O)cc1 | 6.24%
13 | CCCCNC(=O)c1ccccc1NC(=O)c1ccccc1N(C)S(C)(=O)=O | -5.03%
14 | Cc1c(CC(=O)NCC(=O)NCC(=O)O)c(=O)oc2cc3oc4c(c3cc12)CCCC4 | -13.4%
15 | CC(CNc1ccc([N+](=O)[O-])cc1)NC(=O)c1ccccc1Br (stereo not drawn) | 0%
16 | CCC(CO)Oc1cc(NCc2ccccc2)c2ncn(C3CCCC3)c2c1 (stereo not drawn) | -0.274%
17 | O=C(Nc1ccc2c(c1)OCCO2)c1ccoc1 | -5.62%
18 | Cc1nc2ccc(C(=O)N/N=C/c3ccc(O)cc3)cc2[nH]1 | -3.65%
19 | Cc1ccnc(N2C(=O)c3ccc([N+](=O)[O-])cc3C2=O)c1 | 6.9%
20 | O=C(CSC(=S)N1CCOCC1)c1ccccc1 | 59.3% (active)
21 | CCCCC(CC)C(=O)Nc1ccc(Cl)cn1 (stereo not drawn) | 7.93%
22 | CCn1c2ccccc2c2cc(NC(=O)Nc3ccc([N+](=O)[O-])cc3C)ccc21 | -10.4%
23 | CC(C)c1c(C(=O)N/N=C/c2ccc(-c3ccccc3)cc2)nnn1-c1nonc1N | 9.04%
24 | CCn1cc(CN2CCC(C(=O)Nc3cccc(-c4cccc(Cl)c4)c3)CC2)c(C)n1 | -6.83%
25 | COc1ccc(C(=O)OCC(=O)Nc2ccc3[nH]c(=O)[nH]c3c2)c(OC)c1OC | 2.13%

Row | Structure (SMILES) | inhibition
26 | CCC(C)(C)NC(=O)C(c1ccc(O)cc1)N(Cc1ccco1)C(=O)CCC(=O)Nc1ccccn1 (stereo not drawn) | -6.41%
27 | COC(=O)CSc1ncnc2c1cnn2-c1ccc(C)cc1C | 6.59%
28 | COC(=O)[C@@H](NC(=O)NCc1cccc(OC)c1)C(C)C | 0.612%
29 | Clc1ccccc1SCc1nc2ccccc2[nH]1 | 14.7%
30 | COC(=O)C1=C(N)Oc2cc(C)[nH]c(=O)c2C1c1ccc(Cl)cc1 (stereo not drawn) | 3.38%
31 | COc1cccc(C(=O)Nc2nnc(S(=O)(=O)N(C)c3ccccc3)s2)c1 | -5.38%
32 | COc1cccc(-c2nnc(SCCOc3ccc4c(C)cc(=O)oc4c3)o2)c1 | 1.03%
33 | Cc1ccc(-n2ncc3c(Nc4cccc(C(=O)O)c4)ncnc32)cc1 | 90.4% (active)
34 | CC(C)CC(O)C1CCN(C(=O)CCc2nnc(-c3ccc4c(c3)OCO4)o2)CC1 (stereo not drawn) | -8.01%
35 | Cc1cc(C)cc(-c2nnc(SCC(=O)NC3CC3)o2)c1 | -2.18%
36 | CC(OC(=O)c1cc2ccccc2[nH]1)C(=O)N(C)c1ccccc1 (stereo not drawn) | -8.47%
37 | Cc1ccccc1-n1nnc2c(=O)oc3ccccc3c21 | -6.33%
38 | CC(=O)c1ccccc1NC(=O)CC1(CC(=O)O)CCCCC1 | 1.06%
39 | O=C(Nc1ccc(C(=O)O)c(O)c1)c1ccccc1 | 76.3% (active)
40 | COCCCN(C(=O)CSCc1ccc(C)cc1)c1c(N)n(Cc2ccccc2)c(=O)[nH]c1=O | -5.5%
41 | CCCOc1ccc(C(=O)NCCc2ccccc2)cc1 | 52% (active)
42 | COc1cccc(C(=O)Nc2ccc(N3CCCC3)cc2)c1 | 96.4% (active)
43 | O=C(Nc1sc2c(c1C(=O)O)CCC2)c1ccccc1F | 86.7% (active)
44 | C/C(=N\NC(=O)CNC(=O)C(c1ccccc1)c1ccccc1)c1ccc(C)cc1 | -7.34%
45 | O=C(c1ccc(CSc2ccccc2)cc1)N1CCCCCC1 | 64.4% (active)
46 | Fc1ccccc1-c1cc2cc3c(cc2cn1)OCO3 | 70.8% (active)
47 | COc1ccc(-c2csc(Nc3ccccn3)n2)cc1 | 85.4% (active)
48 | CCc1ccc2nc(Nc3ncc(C(C)=O)c(C)n3)nc(C)c2c1 | -7.29%
49 | COc1cc(OC)cc(-c2c(C#Cc3ccsc3)c3cc(-c4ccc(OC)cc4F)ccc3n2C)c1 | -6.93%
50 | Brc1ccc2nc(N3CCCC3)sc2c1 | 85.2% (active)

Row | Structure (SMILES) | inhibition
51 | COc1ccc(/C=N/NC(=O)c2cc(-c3cccc(C)c3)nc3ccccc23)cc1O | 10.3%
52 | O=C(CN1CCN(c2ccc(Cl)cc2)CC1)NCc1cccs1 | -8.2%
53 | Cn1cnc(C(F)(F)F)c1-c1ccc([N+](=O)[O-])cc1 | 2.27%
54 | O=C(NCCOc1ccccc1F)Nc1ccc(Br)cc1 | -3.32%
55 | CCOc1ccc(N/C=C/C(=O)c2ccccc2)cc1 | 93.7% (active)
56 | Fc1ccc(COc2cccc(-c3n[nH]c(=S)o3)c2)cc1 | 26.4%
57 | COc1cccc(NC(=O)COC(=O)/C=C/c2ccco2)c1 | -1.22%
58 | O=C(c1cnn(-c2ccc(Cl)cc2)c1)c1ccccc1O | 91.4% (active)
59 | O=C(Nc1ccc(-c2csc(Nc3cccc(C(F)(F)F)c3)n2)cc1)c1cccc(C(F)(F)F)c1 | 2.09%
60 | CC(OC(=O)CNC(=O)c1cccc(F)c1)C(=O)NC1CCCCC1C (stereo not drawn) | -11.2%
61 | Cn1cccc1C(=O)OCC(=O)NCCc1ccccc1 | -2.12%
62 | COc1ccc(C(=O)COC(=O)c2ccc([N+](=O)[O-])s2)cc1OC | 61.6% (active)
63 | COc1cc(C(=O)OCc2ccc([N+](=O)[O-])cc2)cc(OC)c1OC | 15.6%
64 | CC(C)N(C(=O)Cn1cc(SCC(=O)N2CCCC2)c2ccccc21)C(C)C | 55.6% (active)
65 | CCOC(=O)N1CCN(c2c(NCCN3CCN(c4ccccc4F)CC3)c(=O)c2=O)CC1 | -9.98%
66 | Cc1nc(COc2cc3oc(=O)cc(C)c3cc2Cl)cs1 | -13.3%
67 | O=C(Cc1ccccc1)Nc1cccc(NC(=O)c2ccccc2)c1 | -8.4%
68 | O=C(Nc1cccc2cccnc12)c1cccc(Cl)c1 | 8.84%
69 | O=C(NCC1CC1)c1onc(CSc2ccccc2)c1C(=O)NCC1CC1 | 1.24%
70 | CNC(=O)c1cc2c(ccc3ccccc32)oc1=N | -3%
71 | C/C(=N\OCC(=O)Nc1ccc(Br)cc1)c1cccs1 | -8.52%
72 | COc1ccc(Br)cc1CN(C)CC(=O)Nc1cc([N+](=O)[O-])ccc1OC | -6.64%
73 | O=C(COC(=O)c1cccnc1Cl)Nc1ccc(S(=O)(=O)N2CCOCC2)cc1 | -1.74%
74 | Cn1c(-c2ccco2)nc2cc3ccccc3cc21 | 94.4% (active)
75 | COc1cccc2sc(Nc3nc(C)c(C(C)=O)s3)nc12 | 66.7% (active)

Row | Structure (SMILES) | inhibition
76 | COc1ccc(C)cc1NC(=O)CSc1nnc2ccc(-c3ccccn3)nn12 | 4.77%
77 | CCc1ccc(Oc2coc3cc(O)ccc3c2=O)cc1 | -15.7%
78 | O=C(O)CN1C(=O)CC(Cc2ccccc2)C1=O (stereo not drawn) | 4.48%
79 | O=C1/C(=C/c2cccs2)CCc2ccccc21 | 96.5% (active)
80 | CCOC(=O)C(C)n1cnc2c(nnn2-c2cccc(OC)c2)c1=O (stereo not drawn) | -4.12%
81 | Cc1ccc(NC(=O)CN(C)C(=O)c2ccc(Cl)c(S(=O)(=O)NCc3ccco3)c2)cc1 | -1.14%
82 | Cc1cccc(/C(N)=N/OC(=O)c2ccccc2Cl)c1 | 94.7% (active)
83 | CCCCOc1ccc(-c2ncc(C(=O)OCC)c(N)n2)cc1 | -12.4%
84 | Nc1nc(NCc2ccccc2)n(-c2ccccc2)n1 | 4.17%
85 | O=C(Nc1ccc(Cl)cn1)c1cnn2cccnc12 | -0.161%
86 | CCc1noc(C)c1C(=O)Nc1nc(-c2ccccc2)cs1 | -12.4%
87 | Cc1cc(C)c(C#N)c(SCS(=O)c2ccc(C(C)(C)C)cc2)n1 (stereo not drawn) | -4.22%
88 | O=C(OC1CCOC1=O)c1ccc(-c2nc3ccccc3s2)s1 (stereo not drawn) | 93.9% (active)
89 | CC(=O)c1cnc(SCC(=O)O)nc1C | 6.9%
90 | CCOC(=O)C1CCCCN1Cc1ccc(OC)c(OC)c1OC (stereo not drawn) | -0.162%
91 | Cc1ccc(S(=O)(=O)NC(=O)c2cccc(C)c2)cc1 | -5.51%
92 | O=C(Nc1ccc(O)cc1)c1ccc(NC(=O)c2ccco2)cc1 | -13.6%
93 | O=C(Nc1ccc2oc(-c3ccc4ccccc4c3)nc2c1)c1cccs1 | 5.01%
94 | COc1ccccc1C1CC(=O)n2c(nc(-c3ccccc3)c2-c2ccccc2)S1 (stereo not drawn) | -4.43%
95 | CCc1ccc(NC(=O)N2CCc3ccccc3C2)cc1 | -3.45%
96 | COc1ccccc1OC(C)C(=O)Nc1ccc(S(=O)(=O)Nc2nccs2)cc1 (stereo not drawn) | -3.08%
97 | CC1(c2ccc3ccccc3c2)NC(=O)NC1=O (stereo not drawn) | -0.811%
98 | CCOc1ccc(S(=O)(=O)N2CCC(C(=O)NCC(=O)Nc3cccc(Cl)c3C)CC2)cc1 | 3.22%
